# Results reported in the supplement of paper PMC8728848.
# Many of the other results were omitted from the sample, so the strongest signals are more common in it than they were.
# B1: Gal 8 (Mus musculus), Q9JL15 (protein)
# chain: MGGSHHHHHHGMASMLSLNNLQNIIYNPIIPYVGTITEQLKPGSLIVIRGHVPKDSERFQVDFQLGNSLKPRADVAFHFNPRFKRSSCIVCNTLTQEKWGWEEITYDMPFRKEKSFEIVFMVLKNKFQVAVNGRHVLLYAHRISPEQIDTVGIYGKVNIHSIGFRFSSASALPHTLGDLQSMETSALGLTQINRENIQKPGKLQLSLPFEARLNASMGPGRTVVIKGEVNTNARSFNVDLVAGKTRDIALHLNPRLNVKAFVRNSFLQDAWGEEERNITCFPFSSGMYFEMIIYCDVREFKVAINGVHSLEYKHRFKDLSSIDTLSVDGDIRLLDVRSW
# Key:
# Assay in all cases: glycan array binding signal (z-score within array); higher = stronger binding
# Conditions in all cases: glycan notation: IUPAC condensed, linker removed
# [1] = molecular target: Fuc(a1-2)Gal(b1-3)GalNAc(b1-4)[Neu5Ac(a2-3)]Gal(b1-4)Glc
# Procedure, shortened: (§1)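 Glycan array data came from 3228 arrays in the Consortium for Functional Glycomics database, and only arrays with an available protein sequence were kept. Glycan names were put into IUPAC-condensed notation, and columns mapping to the same glycan were averaged. The binding signal is a within-array Z-score, averaged across arrays of one protein sequence run at different concentrations or buffers and across linkers. A negative Z-score can be read as non-binding.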
# Fuc(a1-2)Gal(b1-3)GlcNAc = molecular target: Fuc(a1-2)Gal(b1-3)GlcNAc
# Procedure, shortened: as §1
# Fuc(a1-2)Gal(b1-4)Glc = molecular target: Fuc(a1-2)Gal(b1-4)Glc
# Procedure, shortened: as §1
# [2] = molecular target: Fuc(a1-2)Gal(b1-4)GlcNAc6S
# Procedure, shortened: as §1
# [3] = molecular target: Fuc(a1-2)Gal(b1-4)[Fuc(a1-3)]GlcNAc(b1-2)Man(a1-3)[Fuc(a1-2)Gal(b1-4)[Fuc(a1-3)]GlcNAc(b1-2)Man(a1-6)]Man(b1-4)GlcNAc(b1-4)[Fuc(a1-6)]GlcNAc
# Procedure, shortened: as §1
# [4] = molecular target: Fuc(a1-2)[Gal(a1-3)]Gal(b1-3)GlcNAc
# Procedure, shortened: as §1
# [5] = molecular target: Fuc(a1-2)[Gal(a1-3)]Gal(b1-3)GlcNAc(b1-2)Man(a1-3)[Fuc(a1-2)[Gal(a1-3)]Gal(b1-3)GlcNAc(b1-2)Man(a1-6)]Man(b1-4)GlcNAc(b1-4)GlcNAc
# Procedure, shortened: as §1
# [6] = molecular target: Fuc(a1-2)[Gal(a1-3)]Gal(b1-4)Glc
# Procedure, shortened: as §1
# [7] = molecular target: Fuc(a1-2)[Gal(a1-3)]Gal(b1-4)GlcNAc
# Procedure, shortened: as §1
# [8] = molecular target: Fuc(a1-2)[Gal(a1-3)]Gal(b1-4)GlcNAc(b1-2)Man
# Procedure, shortened: as §1
# [9] = molecular target: Fuc(a1-2)[Gal(a1-3)]Gal(b1-4)GlcNAc(b1-2)Man(a1-3)[Fuc(a1-2)[Gal(a1-3)]Gal(b1-4)GlcNAc(b1-2)Man(a1-6)]Man(b1-4)GlcNAc(b1-4)[Fuc(a1-6)]GlcNAc
# Procedure, shortened: as §1
# [10] = molecular target: Fuc(a1-2)[Gal(a1-3)]Gal(b1-4)GlcNAc(b1-6)GalNAc
# Procedure, shortened: as §1
# [11] = molecular target: Fuc(a1-2)[GalNAc(a1-3)]Gal(b1-3)GlcNAc
# Procedure, shortened: as §1
# [12] = molecular target: Fuc(a1-2)[GalNAc(a1-3)]Gal(b1-4)GlcNAc(b1-2)Man
# Procedure, shortened: as §1
# [13] = molecular target: Fuc(a1-2)[GalNAc(a1-4)]Gal(b1-4)GlcNAc
# Procedure, shortened: as §1
# [14] = molecular target: Fuc(a1-3)[Gal(b1-4)]GlcNAc(b1-6)[Gal(b1-3)GlcNAc(b1-3)]Gal(b1-4)Glc
# Procedure, shortened: as §1
# [15] = molecular target: Fuc(a1-3)[Gal3S(b1-4)]GlcNAc
# Procedure, shortened: as §1
# [16] = molecular target: Gal(a1-3)Gal(b1-3)[Fuc(a1-4)]GlcNAc(b1-2)Man(a1-3)[Gal(a1-3)Gal(b1-3)[Fuc(a1-4)]GlcNAc(b1-2)Man(a1-6)]Man(b1-4)GlcNAc(b1-4)GlcNAc
# Procedure, shortened: as §1
# [17] = molecular target: Gal(a1-3)Gal(b1-4)GlcNAc(b1-2)Man
# Procedure, shortened: as §1
# Gal(a1-3)GalNAc = molecular target: Gal(a1-3)GalNAc
# Procedure, shortened: as §1
# [18] = molecular target: Gal(a1-4)Gal(b1-3)GlcNAc(b1-2)Man(a1-3)[Gal(a1-4)Gal(b1-3)GlcNAc(b1-2)Man(a1-6)]Man(b1-4)GlcNAc(b1-4)GlcNAc
# Procedure, shortened: as §1
# Gal(b1-2)Gal = molecular target: Gal(b1-2)Gal
# Procedure, shortened: as §1
# [19] = molecular target: Gal(b1-3)GlcNAc(b1-3)Gal(b1-4)[Fuc(a1-3)]GlcNAc
# Procedure, shortened: as §1
# [20] = molecular target: Gal(b1-3)[Fuc(a1-4)]GlcNAc(b1-6)GalNAc
# Procedure, shortened: as §1
# [21] = molecular target: Gal(b1-4)GlcNAc(b1-2)Man(a1-3)[Gal(b1-4)GlcNAc(b1-2)Man(a1-6)][GlcNAc(b1-4)]Man(b1-4)GlcNAc(b1-4)[Fuc(a1-6)]GlcNAc
# Procedure, shortened: as §1
# [22] = molecular target: Gal(b1-4)GlcNAc(b1-2)Man(a1-6)[GlcNAc(b1-2)Man(a1-3)]Man(b1-4)GlcNAc(b1-4)GlcNAc
# Procedure, shortened: as §1
# [23] = molecular target: Gal(b1-4)GlcNAc(b1-3)Gal(b1-4)GlcNAc(b1-3)Gal(b1-4)GlcNAc
# Procedure, shortened: as §1
binder,measurement,setting,value
B1,glycan array binding signal (z-score),[1],-0.259
same,glycan array binding signal (z-score),Fuc(a1-2)Gal(b1-3)GlcNAc,0.14
same,glycan array binding signal (z-score),Fuc(a1-2)Gal(b1-4)Glc,0.021
same,glycan array binding signal (z-score),[2],-0.038
same,glycan array binding signal (z-score),[3],-0.529
same,glycan array binding signal (z-score),[4],3.88
same,glycan array binding signal (z-score),[5],3.71
same,glycan array binding signal (z-score),[6],2.26
same,glycan array binding signal (z-score),[7],3.76
same,glycan array binding signal (z-score),[8],2.84
same,glycan array binding signal (z-score),[9],3.64
same,glycan array binding signal (z-score),[10],-0.535
same,glycan array binding signal (z-score),[11],1
same,glycan array binding signal (z-score),[12],3.48
same,glycan array binding signal (z-score),[13],-0.537
same,glycan array binding signal (z-score),[14],0.008
same,glycan array binding signal (z-score),[15],-0.521
same,glycan array binding signal (z-score),[16],-0.204
same,glycan array binding signal (z-score),[17],0.378
same,glycan array binding signal (z-score),Gal(a1-3)GalNAc,-0.533
same,glycan array binding signal (z-score),[18],-0.534
same,glycan array binding signal (z-score),Gal(b1-2)Gal,-0.521
same,glycan array binding signal (z-score),[19],0.099
same,glycan array binding signal (z-score),[20],-0.515
same,glycan array binding signal (z-score),[21],-0.123
same,glycan array binding signal (z-score),[22],-0.108
same,glycan array binding signal (z-score),[23],0.937
